Assay results: PubChem BioAssay (EPA / NIEHS)
Where “and” joins values, the source holds several entries; their conditions need not be identical. Identical values can stand only once. Where a structure was tested more than once in an assay, its records may differ in their call. Calls of active or inactive are those of the source. Rule for the calls: active = hit-call score of the fitted dose curve at least 0.9, where 1 is the maximum; inactive = score below 0.9.

Experiments:
[1] = biological target: Bile acid receptor (Homo sapiens) (UniProt Q96RI1); experiment: ATG_IR1_CIS: Attagene CIS-FACTORIAL HepG2 Assay for human Nuclear Receptor Subfamily 1 Group H Member 4 (NR1H4), IR1 submotif (AID 2282946); details: IR1 reporter transcription, actives raise or lower the signal
Sequence of Bile acid receptor (Homo sapiens) (Q96RI1 whole entry, looked up): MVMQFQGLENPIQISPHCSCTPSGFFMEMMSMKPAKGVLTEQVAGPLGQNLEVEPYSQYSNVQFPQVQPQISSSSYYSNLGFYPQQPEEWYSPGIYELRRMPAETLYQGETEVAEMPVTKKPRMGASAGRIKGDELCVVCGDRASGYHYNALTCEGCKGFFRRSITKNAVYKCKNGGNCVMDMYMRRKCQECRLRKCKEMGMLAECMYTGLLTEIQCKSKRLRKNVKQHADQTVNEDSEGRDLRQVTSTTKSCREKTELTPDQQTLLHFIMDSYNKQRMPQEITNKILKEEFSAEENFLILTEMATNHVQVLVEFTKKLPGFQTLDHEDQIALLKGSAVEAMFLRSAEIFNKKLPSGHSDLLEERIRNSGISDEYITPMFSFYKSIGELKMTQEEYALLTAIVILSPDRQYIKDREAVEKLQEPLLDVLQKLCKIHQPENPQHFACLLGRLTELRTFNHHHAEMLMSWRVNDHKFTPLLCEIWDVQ
In short: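 HepG2 cells transiently transfected with multiplexed cis-element reporter units read endogenous transcription factor activity. After 24 h compound exposure, reporter mRNA was quantified by RT-PCR, fluorescent labelling, HpaI digestion and capillary electrophoresis; bidirectional fitting versus DMSO baseline.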

[2] = ATG_ISRE_CIS: Attagene CIS-FACTORIAL HepG2 Assay for human Interferon Regulatory Factor 1 (IRF1) binding to an Interferon-Stimulated Response Element (ISRE) (AID 2282948); details: HepG2 ISRE cis-reporter (Attagene), mRNA transcription readout; actives raise or lower the signal
In short: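 Uses HepG2 liver cells transfected with cis-regulated reporters and measures mRNA 24 h post-dosing through RT-PCR, primer-extension labelling and capillary electrophoresis, with DMSO as negative control.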

[3] = ATG_M_32_CIS: Attagene CIS-FACTORIAL HepG2 Assay for M32 Transcription Factor (Internal Marker) (AID 2282949); details: HepG2 Attagene cis-factorial M32 reporter, mRNA; actives raise or lower the signal;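 note: background control marker of the multiplexed CIS panel rather than a real target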
In short: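 Transient MRTU transfection of HepG2; 24 h compound treatment; TriZol RNA, oligo(dT) RT, reporter PCR, 6-FAM primer extension, HpaI cut, CE. Gain/loss of signal vs DMSO.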

[4] = ATG_M_06_CIS: Attagene CIS-FACTORIAL HepG2 Assay for M06 Transcription Factor (Internal Marker) (AID 2282950); details: HepG2 Attagene CIS-FACTORIAL M06 internal marker reporter; actives raise or lower the signal
In short: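 Terse: HepG2, transient MRTU transfection (FuGene 6), 24 h dosing; total RNA, oligo(dT) RT, PCR, FAM label, HpaI cut, capillary electrophoresis; bidirectional fit vs DMSO baseline; background-control endpoint.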

[5] = biological target: Hypoxia-inducible factor 1-alpha (Homo sapiens) (UniProt Q16665); experiment: ATG_HIF1a_CIS: Attagene CIS-FACTORIAL HepG2 Assay for human Hypoxia Inducible Factor 1 (HIF1A) (AID 2282951); details: HepG2 Attagene cis-factorial HIF1a reporter transcription; actives raise or lower the signal
Sequence of Hypoxia-inducible factor 1-alpha (Homo sapiens) (Q16665 whole entry, looked up): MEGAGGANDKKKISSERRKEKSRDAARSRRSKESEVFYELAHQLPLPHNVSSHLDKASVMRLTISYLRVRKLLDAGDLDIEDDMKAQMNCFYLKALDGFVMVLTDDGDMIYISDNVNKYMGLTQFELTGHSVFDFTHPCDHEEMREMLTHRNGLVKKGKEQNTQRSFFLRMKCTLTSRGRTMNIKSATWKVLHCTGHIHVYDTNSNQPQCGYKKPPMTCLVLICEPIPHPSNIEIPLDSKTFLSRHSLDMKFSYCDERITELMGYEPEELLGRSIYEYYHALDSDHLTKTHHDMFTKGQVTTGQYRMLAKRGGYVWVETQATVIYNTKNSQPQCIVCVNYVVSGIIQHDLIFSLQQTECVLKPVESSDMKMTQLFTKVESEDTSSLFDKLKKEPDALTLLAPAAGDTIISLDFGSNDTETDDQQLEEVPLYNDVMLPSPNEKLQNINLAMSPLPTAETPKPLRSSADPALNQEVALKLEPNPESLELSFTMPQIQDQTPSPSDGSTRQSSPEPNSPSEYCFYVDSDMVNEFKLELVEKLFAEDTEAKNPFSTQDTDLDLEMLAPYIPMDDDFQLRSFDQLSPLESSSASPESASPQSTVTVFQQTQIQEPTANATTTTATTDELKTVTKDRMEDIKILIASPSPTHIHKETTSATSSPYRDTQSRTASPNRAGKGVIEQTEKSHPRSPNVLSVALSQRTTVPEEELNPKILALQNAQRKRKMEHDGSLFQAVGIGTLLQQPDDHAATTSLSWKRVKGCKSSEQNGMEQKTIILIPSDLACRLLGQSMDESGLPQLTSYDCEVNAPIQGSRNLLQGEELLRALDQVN
In short: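 Dosed 24 h, transfected HepG2 cells yielded total RNA whose reporter transcripts were RT-PCR-amplified and sized by capillary electrophoresis using fluorescent labelling; DMSO defined baseline, with gain and loss of signal both fitted.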

[6] = biological target: Hepatocyte nuclear factor 6 (Homo sapiens) (UniProt Q9UBC0); experiment: ATG_HNF6_CIS: Attagene CIS-FACTORIAL HepG2 Assay for human Hepatocyte Nuclear Factor 6 (HNF6) (AID 2282952); details: HepG2 Attagene cis-factorial HNF6 reporter transcription; actives raise or lower the signal
Sequence of Hepatocyte nuclear factor 6 (Homo sapiens) (Q9UBC0 whole entry, looked up, the tested form may be a part): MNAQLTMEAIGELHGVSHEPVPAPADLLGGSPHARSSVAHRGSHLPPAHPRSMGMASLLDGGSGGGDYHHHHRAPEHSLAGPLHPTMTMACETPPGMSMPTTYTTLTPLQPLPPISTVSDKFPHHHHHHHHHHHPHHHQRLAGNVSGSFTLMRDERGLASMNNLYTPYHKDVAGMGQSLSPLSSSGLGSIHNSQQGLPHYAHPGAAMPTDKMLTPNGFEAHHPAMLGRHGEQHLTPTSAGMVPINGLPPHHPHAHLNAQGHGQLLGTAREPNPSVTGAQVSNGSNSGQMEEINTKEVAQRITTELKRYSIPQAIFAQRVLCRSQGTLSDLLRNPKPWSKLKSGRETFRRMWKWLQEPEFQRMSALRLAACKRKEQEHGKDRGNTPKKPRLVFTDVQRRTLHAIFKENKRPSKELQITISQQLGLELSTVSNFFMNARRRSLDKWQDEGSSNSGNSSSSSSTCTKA
In short: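 Twenty-four-hour chemical treatment of reporter-transfected HepG2 cells precedes RNA isolation, DNase-treated reverse transcription and PCR of reporter sequences. Labelled fragments are sized by capillary electrophoresis and fitted bidirectionally versus DMSO.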

[7] = biological target: Heat shock factor protein 1 (Homo sapiens) (UniProt Q00613); experiment: ATG_HSE_CIS: Attagene CIS-FACTORIAL HepG2 Assay for human Heat Shock Transcription Factor 1 (HSE) (AID 2282953); details: HepG2 HSE cis-reporter, Attagene RNA transcription; actives raise or lower the signal
Sequence of Heat shock factor protein 1 (Homo sapiens) (Q00613 whole entry, looked up, the tested form may be a part): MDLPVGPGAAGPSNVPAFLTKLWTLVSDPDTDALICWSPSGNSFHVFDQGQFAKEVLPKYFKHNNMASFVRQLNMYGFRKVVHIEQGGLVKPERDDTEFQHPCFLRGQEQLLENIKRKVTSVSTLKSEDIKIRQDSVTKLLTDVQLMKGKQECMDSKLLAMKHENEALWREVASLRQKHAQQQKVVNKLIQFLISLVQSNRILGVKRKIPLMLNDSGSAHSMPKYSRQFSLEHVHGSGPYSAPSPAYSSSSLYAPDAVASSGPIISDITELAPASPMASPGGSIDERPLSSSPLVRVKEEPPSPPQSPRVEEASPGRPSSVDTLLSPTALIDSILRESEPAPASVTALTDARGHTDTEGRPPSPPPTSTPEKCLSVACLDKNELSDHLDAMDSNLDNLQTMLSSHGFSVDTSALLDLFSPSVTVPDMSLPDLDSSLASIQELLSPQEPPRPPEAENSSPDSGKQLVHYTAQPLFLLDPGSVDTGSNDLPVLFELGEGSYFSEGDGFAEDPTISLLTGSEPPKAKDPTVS
In short: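 Read-out: fluorescence of reporter-specific RT-PCR fragments separated by capillary electrophoresis. HepG2 carrying transfected cis-element reporter units; 24 h dosing; activity fitted in both directions relative to DMSO baseline.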

[8] = ATG_MRE_CIS: Attagene CIS-FACTORIAL HepG2 Assay for human Metal Responsive Element (MRE) (AID 2282954); details: HepG2 MRE cis-reporter transcription, Attagene multiplex; actives raise or lower the signal
In short: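 Multiplexed cis-reporter assay in human HepG2 liver cells, 24 h incubation with test chemical. Reporter transcripts measured by RT-PCR and capillary electrophoresis; values from bidirectional curve fitting versus DMSO.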

[9] = biological target: Paired box protein Pax-6 (Homo sapiens) (UniProt P26367); experiment: ATG_Pax6_CIS: Attagene CIS-FACTORIAL HepG2 Assay for human Paired Box 6 (PAX6) (AID 2282956); details: HepG2 CIS-FACTORIAL PAX6 reporter transcription, RNA readout; actives raise or lower the signal
Sequence of Paired box protein Pax-6 (Homo sapiens) (P26367 whole entry, looked up): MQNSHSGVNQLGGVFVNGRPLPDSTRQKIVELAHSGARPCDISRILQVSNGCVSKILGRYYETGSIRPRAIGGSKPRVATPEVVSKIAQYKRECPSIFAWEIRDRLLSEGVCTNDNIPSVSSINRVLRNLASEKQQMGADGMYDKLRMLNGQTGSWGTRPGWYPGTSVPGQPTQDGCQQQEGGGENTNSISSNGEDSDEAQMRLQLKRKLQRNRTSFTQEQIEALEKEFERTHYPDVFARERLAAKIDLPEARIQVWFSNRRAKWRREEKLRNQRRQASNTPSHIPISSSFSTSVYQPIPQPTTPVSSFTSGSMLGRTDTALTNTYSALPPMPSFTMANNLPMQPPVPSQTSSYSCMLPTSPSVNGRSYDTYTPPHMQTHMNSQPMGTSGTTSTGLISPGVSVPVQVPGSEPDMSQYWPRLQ
In short: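 DMSO-referenced bidirectional fits of reporter mRNA fluorescence; HepG2 with transient cis-promoter MRTUs, 24 h post-dose, RT-PCR plus capillary electrophoresis detection.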

[10] = ATG_PXRE_CIS: Attagene CIS-FACTORIAL HepG2 Assay for human Pregnane X Receptor Element (PXRE) (AID 2282957); details: HepG2 Attagene CIS-FACTORIAL PXRE reporter, mRNA; actives raise or lower the signal
In short: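 Bidirectional activity, baselined to DMSO, derived from reporter mRNA fluorescence (RT-PCR plus capillary electrophoresis) in HepG2 cells bearing cis-promoter reporter units, 24 h exposure.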

[11] = ATG_PPRE_CIS: Attagene CIS-FACTORIAL HepG2 Assay for human Peroxisome Proliferator-activated Response Element (PPRE) (AID 2282958); details: HepG2 PPRE cis-element reporter, Attagene transcription factor profiling; actives raise or lower the signal
In short: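 Measured endpoint: PPRE-controlled reporter mRNA, detected by RT-PCR and capillary electrophoresis fluorescence, from transiently transfected HepG2 cells 24 h after dosing. Curves fitted in both directions using DMSO baseline.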

[12] = ATG_RORE_CIS: Attagene CIS-FACTORIAL HepG2 Assay for human RAR-related Orphan Receptor Element (RORE) (AID 2282959); details: HepG2 Attagene cis-factorial RORE reporter, mRNA; actives raise or lower the signal
In short: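 Transiently transfected HepG2 reporter cells were treated 24 h. Reporter transcripts were detected by RT-PCR and capillary electrophoresis, with bidirectional fitting against DMSO.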

[13] = ATG_Sox_CIS: Attagene CIS-FACTORIAL HepG2 Assay for human SRY-box transcription factor (SOX) (AID 2282960); details: HepG2 Attagene cis-factorial SOX reporter, mRNA; actives raise or lower the signal
In short: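 Gain- or loss-of-signal endpoint, fitted bidirectionally with DMSO as negative control. Based on reporter mRNA from transfected HepG2 cells harvested 24 h post-treatment and quantified via RT-PCR and capillary electrophoresis.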

[14] = biological target: Transcription factor Sp1 (Homo sapiens) (UniProt P08047); experiment: ATG_Sp1_CIS: Attagene CIS-FACTORIAL HepG2 Assay for human Specificity Protein 1 (Sp1) (AID 2282961); details: HepG2 Sp1 cis-reporter transcription, actives raise or lower the signal
Sequence of Transcription factor Sp1 (Homo sapiens) (P08047 whole entry, looked up, the tested form may be a part): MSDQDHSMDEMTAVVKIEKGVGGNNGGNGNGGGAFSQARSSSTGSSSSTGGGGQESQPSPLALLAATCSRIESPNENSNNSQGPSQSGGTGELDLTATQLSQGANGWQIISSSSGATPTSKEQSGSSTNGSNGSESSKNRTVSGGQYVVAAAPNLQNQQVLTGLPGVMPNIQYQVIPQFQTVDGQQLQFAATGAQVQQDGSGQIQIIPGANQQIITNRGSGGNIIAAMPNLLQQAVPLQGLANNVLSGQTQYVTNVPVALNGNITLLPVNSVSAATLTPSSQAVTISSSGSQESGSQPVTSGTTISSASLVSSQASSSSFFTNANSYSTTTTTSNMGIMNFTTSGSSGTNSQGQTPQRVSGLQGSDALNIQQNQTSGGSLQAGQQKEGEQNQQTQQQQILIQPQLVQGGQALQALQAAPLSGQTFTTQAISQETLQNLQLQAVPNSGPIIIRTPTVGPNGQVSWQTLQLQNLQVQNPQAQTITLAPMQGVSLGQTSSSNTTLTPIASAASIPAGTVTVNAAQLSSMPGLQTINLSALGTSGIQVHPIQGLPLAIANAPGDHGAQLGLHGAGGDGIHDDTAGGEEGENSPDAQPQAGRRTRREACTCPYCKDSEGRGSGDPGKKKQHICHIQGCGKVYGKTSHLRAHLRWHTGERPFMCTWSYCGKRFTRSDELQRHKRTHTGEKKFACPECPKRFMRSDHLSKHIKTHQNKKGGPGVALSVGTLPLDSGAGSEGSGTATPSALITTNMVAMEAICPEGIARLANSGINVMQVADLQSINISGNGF
In short: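 Endpoint reflects endogenous Sp1 transcriptional activity, not an exogenous fusion protein: HepG2 cells with transfected cis-regulated reporters, 24 h dosing, RT-PCR/capillary electrophoresis mRNA read-out, DMSO-normalised bidirectional fit.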

[15] = ATG_SREBP_CIS: Attagene CIS-FACTORIAL HepG2 Assay for human Sterol Regulatory Element Binding (SREBP) (AID 2282962); details: HepG2 Attagene cis-factorial SREBP reporter, mRNA; actives raise or lower the signal
In short: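 In this cis-format assay, HepG2 liver cells express reporters controlled by promoter elements responsive to native transcription factors. Exposure lasts 24 h; reporter mRNA fluorescence from capillary electrophoresis gives the signal, fitted bidirectionally against DMSO.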

[16] = biological target: Signal transducer and activator of transcription 3 (Homo sapiens) (UniProt P40763); experiment: ATG_STAT3_CIS: Attagene CIS-FACTORIAL HepG2 Assay for human Signal Transducer and Activator of Transcription 3 (STAT3) (AID 2282963); details: HepG2, Attagene cis-factorial STAT3 reporter transcription; actives raise or lower the signal
Sequence of Signal transducer and activator of transcription 3 (Homo sapiens) (P40763 whole entry, looked up): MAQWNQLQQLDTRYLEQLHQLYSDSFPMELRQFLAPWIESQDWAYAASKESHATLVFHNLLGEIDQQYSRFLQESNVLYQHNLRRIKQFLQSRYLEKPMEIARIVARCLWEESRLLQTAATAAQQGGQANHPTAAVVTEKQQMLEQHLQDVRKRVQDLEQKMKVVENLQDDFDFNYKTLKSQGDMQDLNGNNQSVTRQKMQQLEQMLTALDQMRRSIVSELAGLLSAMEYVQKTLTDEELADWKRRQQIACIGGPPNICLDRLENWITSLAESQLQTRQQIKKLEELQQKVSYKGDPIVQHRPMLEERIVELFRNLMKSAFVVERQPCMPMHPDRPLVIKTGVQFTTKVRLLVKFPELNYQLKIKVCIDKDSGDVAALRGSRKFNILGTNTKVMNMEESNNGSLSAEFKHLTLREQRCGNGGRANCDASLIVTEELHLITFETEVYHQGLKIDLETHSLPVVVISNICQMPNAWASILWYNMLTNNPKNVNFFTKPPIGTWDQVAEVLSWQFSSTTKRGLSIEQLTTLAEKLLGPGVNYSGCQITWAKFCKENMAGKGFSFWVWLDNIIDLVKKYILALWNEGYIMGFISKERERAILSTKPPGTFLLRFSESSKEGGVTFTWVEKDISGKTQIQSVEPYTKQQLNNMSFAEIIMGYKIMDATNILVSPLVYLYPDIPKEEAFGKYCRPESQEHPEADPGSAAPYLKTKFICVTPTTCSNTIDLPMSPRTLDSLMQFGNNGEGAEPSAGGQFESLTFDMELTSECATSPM
In short: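 Cis-factorial format: endogenous transcription factors in HepG2 drive transfected reporter units. After 24 h treatment, reporter RNA was reverse-transcribed, amplified, FAM-labelled and HpaI-digested before CE analysis; activity scored in both directions against DMSO.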

[17] = ATG_TA_CIS: Attagene CIS-FACTORIAL HepG2 Assay for human TA Basal Promoter (AID 2282964); details: HepG2 Attagene CIS-factorial TA basal promoter reporter; actives raise or lower the signal
In short: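 Transfected HepG2, 24 h compound exposure; RNA → RT-PCR → FAM primer extension → HpaI cut → CE fluorescence. Gain/loss-of-signal fitted against DMSO negative control. Background-control readout.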

[18] = ATG_TCF_b_cat_CIS: Attagene CIS-FACTORIAL HepG2 Assay for human T-Cell-Factor with beta-catenin (TCF/b-cat) (AID 2282965); details: HepG2 TCF/beta-catenin cis-reporter transcription, actives raise or lower the signal
In short: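 Measured: reporter mRNA in HepG2 transiently transfected with cis-promoter reporter units, 24 h after chemical addition. Fitting was bidirectional, DMSO as negative control.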

[19] = ATG_PBREM_CIS: Attagene CIS-FACTORIAL HepG2 Assay for human Phenobarbital-responsive Enhancer Module (PBREM) (AID 2282955); details: HepG2 PBREM cis-reporter, Attagene multiplexed transcription; actives raise or lower the signal
In short: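 Transfected liver-derived HepG2 cells exposed 24 h; PBREM reporter transcript quantified via RT-PCR and capillary electrophoresis, with activity in either direction referenced to DMSO.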

Measured: AC50

C=CC(=O)N(C)C
not listed: [19]
inactive: all other assays above

CCc1ccccc1C
not listed: [19]
inactive: all other assays above

CCC(=O)c1ccccc1
not listed: [3]
inactive: all other assays above

C(=NC1CCCCC1)=NC1CCCCC1
active: [2] 17.7 µM | [8] 33.4 µM | [19] 8.4 µM | [11] 2.46 µM | [12] 2.33 µM | [15] 17.2 µM
inactive: all other assays above

COP(=O)(OC)O/C(=C\Cl)c1cc(Cl)c(Cl)cc1Cl
inactive: [1] | [3] | [4] | [6] | [12] | [14] | [16]
active: [2] 47 µM | [5] 100 µM | [7] 153 µM | [8] 100 µM | [9] 35.2 µM | [11] 154 µM | [13] 44.3 µM | [15] 26.9 µM | [17] 73.4 µM | [18] 34.9 µM

c1cc[c]([Hg][c]2ccccc2)cc1
active: [8] 14.4 µM | [12] 25.6 µM | [14] 24.5 µM
not listed: [10] | [19]
inactive: all other assays above

CCOP(OCC)OCC
not listed: [11]
inactive: all other assays above

CC(C)c1ccc(CO)cc1
not listed: [18] | [19]
inactive: all other assays above

CC(C)CCCCCCOC(=O)c1ccccc1C(=O)OCCCCCCC(C)C
active: [10] 1.39 µM
not listed: [11] | [12]
inactive: all other assays above

CCC(C)c1cccc(C(C)CC)c1O (stereo not given)
active: [10] 5.61 µM
not listed: [19]
inactive: all other assays above

O=C(O)C(F)(F)C(F)(F)C(F)(F)C(F)(F)C(F)(F)C(F)(F)C(F)(F)C(F)(F)C(F)(F)C(F)(F)F
active: [2] 44.5 µM and 20.1 µM | [3] 160 µM | [4] 76.2 µM | [5] 23.2 µM | [7] 14.9 µM | [8] 23.2 µM and 15.5 µM | [19] 70.8 µM | [9] 30.8 µM | [10] 62 µM | [12] 24.2 µM | [13] 58.4 µM | [18] 31.9 µM and 13.1 µM
inactive: [1] | [3] | [4] | [5] | [6] | [7] | [19] | [9] | [10] | [12] | [13] | [14] | [15] | [16] | [17]

CN(CCCC(=O)c1cccnc1)N=O
not listed: [10]
inactive: all other assays above

Nc1cccc(Cl)c1
not listed: [7] | [18]
inactive: all other assays above

O=C(O)Cc1ccccc1
not listed: [3] | [11] | [18]
inactive: all other assays above
